According to PubChem BioAssay (NCATS):
Results filed as inconclusive are left out. Activity calls are given as the source filed them. Unless noted, calls follow the shape of the dose curve; as a rule, active = well fitted curve in the direction sought with a large enough effect; inconclusive = small, poorly fitted or top-dose-only effect, or another doubt; inactive = no such curve, though single readings can be large; an effect the other way counts as inactive or inconclusive.

Tests used:
[1] = molecular target: Lysosomal acid glucosylceramidase (Homo sapiens) (UniProt P04062); assay: Glucocerebrosidase-p2 (AID 348; in the data active = potency below about 10 µM; also: potency is read from the fitted curve at half-maximal effect); conditions: purified GBA, blue fluorogenic substrate, 40 min
Summary of the method: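 Compounds titrated from 0.6 nM upwards against 0.2 nM enzyme in pH 5.9 citric acid/KH2PO4, taurocholate, tween-20; blue fluorogenic substrate 80 uM, 40 min room temperature, stopped and read Ex 365/Em 440 for AC50.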

[2] = AP1 Signaling Pathway (AID 357; active = well fitted curve in either direction with a large enough effect, not every such curve was filed as active;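 also: ME-180 reporter cells stimulated with EGF at its EC50 level; % is scaled to controls: 0 for no effect and ±100 for the full control effect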); conditions: ME-180 AP-1-bla reporter, EGF-induced, beta-lactamase ratio, 5 h; at 7.69 µM (top of the series) unless noted
Summary of the method: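 Titration-series screen for positive or negative modulators of EC50 EGF-induced signaling in ME-180 cells carrying an AP-1-driven beta-lactamase reporter. After 5 hours at 37 degrees Celsius, CCF4 460nm/530nm emission ratio gave %Activity; AC50 values derived.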

[3] = molecular target: Cytochrome P450 1A2 (Homo sapiens) (UniProt P05177); assay: p450-cyp1a2 (AID 410; calls by dose curve; also: potency is read from the fitted curve at half-maximal effect;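 as to activity change, negative = inhibition: -100% = full effect of reference inhibitor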)
Summary of the method: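 Luminescent readout of luciferin formed from Luciferin-ME by human CYP1A2; data normalized against complete inhibition by 57 uM furafylline. Enzyme 20nM, substrate 100uM at Km, 100mM KPO4 buffer, 60 min reaction at room temperature.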

[4] = NFAT Signaling Pathway (AID 444; active = well fitted curve in either direction with a large enough effect, not every such curve was filed as active;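 also: carbachol stimulus at about its EC50 of 1 µM final; % is scaled to controls: 0 for no effect and ±100 for the full control effect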); conditions: Jurkat NFAT-bla M1, carbachol, beta-lactamase ratio, 5 h; at 7.69 µM (top of the series) unless noted
Summary of the method: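 Jurkat cells carrying an NFAT-driven β-lactamase reporter and co-transfected muscarinic M1 receptor were treated with compound plus carbachol (1 uM final, an EC50 level) for 5 h at 37 °C. CCF4 loading followed for 1 h at RT; 460/530 nm ratio gave %activity.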

[5] = Stat Signaling Pathway (AID 446; active = well fitted curve in either direction with a large enough effect, not every such curve was filed as active;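 also: ME-180 cervical cancer cells given 40 pM IL-6 alongside compound; SIE-controlled beta-lactamase reporter measured as 460/530 nm FRET emission ratio; % is scaled to controls: 0 for no effect and ±100 for the full control effect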); conditions: ME-180 SIE beta-lactamase reporter, IL-6 stimulated, 5 h; at 7.69 µM (top of the series) unless noted
Summary of the method: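 ME-180 SIE-bla cells; overnight plating; cpd + IL-6 40 pM, 5 h, 37 C; LiveBLAzer 2.5 h RT; 460/530 nm emission ratio. Normalized to 300 pM IL-6 and 125 nM JAK inhibitor controls.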

[6] = molecular target: Glucocorticoid receptor (Homo sapiens) (UniProt P04150); assay: GR-GFP Redistribution (AID 450;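 active = compounds whose dose series gives a full or clear partial fitted curve of increased nuclear translocation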; also: potency is read from the fitted curve at half-maximal effect); conditions: U2OS GR-GFP nuclear translocation, laser cytometry, 2 h
[7] = molecular target: Glucocorticoid receptor (Homo sapiens) (UniProt P04150); assay: GR-EFC Redistribution (AID 451; calls by dose curve; also: potency is read from the fitted curve at half-maximal effect); conditions: CHO-K1 GR-EFC translocation, beta-gal luminescence, 2 h
Summary of the method: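 CHO-K1 cells stably expressing nuclear-localized β-gal enzyme acceptor and GR fused C-terminally to the enzyme donor fragment; ligand-driven nuclear translocation restores β-gal by complementation. Compounds titrated up to 46 uM final, 2 h at 37 °C; luminescence read.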

[8] = molecular target: Mitogen-activated protein kinase 10 (Mus musculus) (UniProt Q61831); assay: JNK3 AlphaScreen Assay (AID 530; active = well fitted curve in either direction with a large enough effect, not every such curve was filed as active;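 also: kinase came from lysate of stimulated human HepG2 cells; signal reports phosphorylation of biotinylated GST-cJun 1-79 at Ser73 with 10 µM ATP; % is scaled to controls: 0 for no effect and ±100 for the full control effect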)
Summary of the method: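 Inhibitors reduce antibody binding to phosphorylated biotin-cJun, lowering AlphaScreen luminescence. Lysates from HepG2 cells pre-activated by IL-1beta plus TNF-alpha supplied JNK3; compounds were titrated.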

[9] = molecular target: Cytochrome P450 3A4 (Homo sapiens) (UniProt P08684); assay: qHTS Assay for Inhibitors and Substrates of Cytochrome P450 3A4 (AID 884); also: nearly all actives have a fitted effect of over 50% in size; also: potency is read from the fitted curve at half-maximal effect
Summary of the method: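 20 nM human CYP3A4 with 25 uM Luciferin-PPXE (at KM) in 200 mM KPO4, preincubated 10 min with compound; NADPH regeneration started a 60 min RT reaction. Luciferin detected by luminescence, normalized to 57 uM ketoconazole as full inhibition.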

[10] = molecular target: Cytochrome P450 3A4 (Homo sapiens) (UniProt P08684); assay: qHTS Assay for Activators of Cytochrome P450 3A4 (AID 885); also: nearly all actives have a fitted effect of over 65% in size
Summary of the method: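 20nM CYP3A4 + 25uM Luciferin-PPXE (=KM), 200mM KPO4; cpd 10 min RT; NADPH regen, 60 min RT; stop w/ detection buffer, 20 min; luminescence. Normalized to 57 uM ketoconazole.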

[11] = qHTS Assay for Identification of Small Molecule Agonists for Hypoxia Response Element Signaling Pathway (AID 914; active = well fitted activation curve with a large enough effect in the signal ratio, with a control signal flat, not every such curve was filed as active; the % refers to the signal ratio; also: potency is read from the fitted curve at half-maximal effect; as to activation: % of control where 0% means no effect); conditions: ME-180 (cervical carcinoma) HRE-bla reporter, beta-lactamase ratio, CoCl2, 17 h; activation: stronger effect = higher value
Summary of the method: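 AC50 values come from titration-series %Activity, taken as the 460/530nm ratio of CCF4 fluorescence (excitation 405nm). CellSensor HRE-bla ME-180 cells were treated 17 hours at 37 C with compound plus an EC50 level of CoCl2.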

[12] = Counterscreen qHTS for small molecule stabilizers of the endoplasmic reticulum resident proteome: GLuc-NoTag assay (AID 1508627); also: potency is read from the fitted curve at half-maximal effect;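 as to activity change, negative = inhibition: SH-SY5Y cells given compound then 100 nM thapsigargin to empty ER calcium; 0% = thapsigargin alone and -100% = DMSO vehicle control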
Summary of the method: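 SH-SY5Y cells stably expressing constitutively secreted GLuc (no SERCaMP tag) were pre-incubated 5 h, treated with compound for 19 h, then 100 nM thapsigargin for 4 h at 37C; medium GLuc read by coelenterazine luminescence.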

[13] = Confirmatory qHTS for small molecule stabilizers of the endoplasmic reticulum resident proteome: Secreted ER Calcium Modulated Protein (SERCaMP) assay (AID 1508628); also: nearly all actives have a fitted effect of over 40% in size; also: potency is read from the fitted curve at half-maximal effect
Summary of the method: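 SH-SY5Y cells stably expressing GLuc-SERCaMP, treated 16 h with compound (primary 1.53, 7.67, 38.3 uM; confirmation 11 concentrations, up to 76.6 uM), then 100 nM thapsigargin for 4 h. Secreted Gaussia luciferase in medium read by coelenterazine luminescence.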

[14] = qHTS Assay for Lipid Storage Modulators (AID 1519; calls by dose curve); conditions: Drosophila S3 cells, BODIPY lipid droplet/cell ratio, laser cytometry, cells loaded with oleic acid; for activity change, negative = inhibition: at 57.5 µM (top of the series)
Summary of the method: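 Cells seeded at 5,000 per well were treated with compounds over a concentration series and loaded with oleic acid (400 uM, as added). Lipid droplet fluorescence (488 nm excitation, 500-530 nm channel) was read by laser-scanning cytometry and normalized to 20 uM Triacsin C.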

[15] = molecular target: 3',5'-cyclic-AMP phosphodiesterase 4B (Homo sapiens) (UniProt Q07343); assay: qHTS Assay for Inhibitors of PDE-IV (AID 607; active = well fitted activation curve with a large enough effect in the main read-out, with a control signal flat, not every such curve was filed as active; also: % of control where 0% means no effect)
Summary of the method: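 ACTOne HEK293 cells carry a modified cAMP-gated CNG channel and express endogenous PDE4; plated 1000 cells/well, compounds up to 22.9 uM final. Membrane-potential dye fluorescence (ex 535/em 590) was read; parental cells received 10 uM forskolin + 100 uM RO 20-1724.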

[16] = molecular target: Dual specificity protein kinase CLK4 (Homo sapiens) (UniProt Q9HAZ1); assay: qHTS Assay for Inhibitors of CDC-like Kinase 4 (Kinase-Glo Assay) (AID 1770); also: % is scaled to controls: 0 for no effect and ±100 for the full control effect; nearly all actives have a fitted effect of over 65% in size
Summary of the method: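 Luminescent ATP-depletion read-out (Kinase-Glo) after 4.5 h room-temperature reaction of Clk4 (25 nM final) with RS peptide (100 uM) and ATP (1 uM), pH 7.5 Tris buffer with MgCl2 and DTT.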

[17] = molecular target: Dual specificity protein kinase CLK4 (Homo sapiens) (UniProt Q9HAZ1); assay: qHTS Assay for Inhibitors of CDC-like Kinase 4 (ADP-Glo Assay) (AID 1771); also: % is scaled to controls: 0 for no effect and ±100 for the full control effect; nearly all actives have a fitted effect of over 70% in size
Summary of the method: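 Luminescence from ADP-Glo reports ADP produced by 25 nM Clk4 acting on 100 uM RS repeat peptide with 1 uM ATP over 1 hr at room temperature; residual ATP is depleted before ADP is converted to ATP for detection.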

[18] = molecular target: Dual specificity protein kinase CLK4 (Homo sapiens) (UniProt Q9HAZ1); assay: qHTS Assay for Inhibitors of CDC-like Kinase 4 (ADP-FP Assay) (AID 1795);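 also: recombinant human CLK4 phosphorylating RS repeat peptide at 1 µM ATP; % is scaled to controls: 0 for no effect and ±100 for the full control effect; nearly all actives have a fitted effect of over 60% in size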
Summary of the method: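 Kinase activity was measured as ADP production using Transcreener orange tracer (4 nM) and ADP antibody (1 ug/mL) fluorescence polarization, with ADP calculated from a calibration curve. The 1 h reaction contained 6.25 nM Clk4, 1 uM ATP and 100 uM RS peptide at pH 7.5 with Mg2+.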

[19] = molecular target: Ubiquitin carboxyl-terminal hydrolase 1 (Homo sapiens) (UniProt O94782); assay: Inhibitors of USP1/UAF1: Pilot qHTS (AID 504865);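 also: rhodamine fluorescence freed from ubiquitin-rhodamine substrate followed over time; top concentration of the series differs between compounds; % is scaled to controls: 0 for no effect and ±100 for the full control effect; nearly all actives have a fitted effect of over 35% in size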
Summary of the method: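 Deubiquitinase activity followed as kinetic rhodamine fluorescence release from 150 nM Ub-Rho. 1 nM USP1/UAF1 with compound, after 15 min room-temperature preincubation, in HEPES pH 7.8 buffer containing TCEP, EDTA, BSA and Tween-20.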

[20] = Confirmation and Secondary Assay for Modulators of Hemoglobin Beta Chain Splicing at IVS2 654 locus (AID 910);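 also: per-well total GFP intensity by laser scanning cytometry after 2-day treatment; % of control where 0% means no effect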
Summary of the method: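 HeLa cells stably carrying EGFP interrupted by mutant beta-globin IVS2-654 intron (CMV-driven) were treated with compound for 2 days at 37C; corrected splicing was scored as total peak GFP intensity per well (488 nm excitation, 500-520 nm emission).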

[21] = Confirmation and Secondary Assay for Modulators of Hemoglobin Beta Chain Splicing at IVS2 705 locus (AID 930);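 also: HeLa cells stably expressing the EGFP-705 splicing reporter; % of control where 0% means no effect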
Summary of the method: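 Restored EGFP fluorescence after 2-day compound exposure reports splicing correction in IVS2-705 EGFP reporter HeLa cells; positive control was 500 nM splice-blocking PNA oligo. Signal measured as well total peak GFP intensity (488 nm excitation).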

[22] = measured here: cell count channel max response
[23] = measured here: lipid channel max response

Sequence of Glucocorticoid receptor (Homo sapiens) (P04150 whole entry, looked up, the tested form may be a part): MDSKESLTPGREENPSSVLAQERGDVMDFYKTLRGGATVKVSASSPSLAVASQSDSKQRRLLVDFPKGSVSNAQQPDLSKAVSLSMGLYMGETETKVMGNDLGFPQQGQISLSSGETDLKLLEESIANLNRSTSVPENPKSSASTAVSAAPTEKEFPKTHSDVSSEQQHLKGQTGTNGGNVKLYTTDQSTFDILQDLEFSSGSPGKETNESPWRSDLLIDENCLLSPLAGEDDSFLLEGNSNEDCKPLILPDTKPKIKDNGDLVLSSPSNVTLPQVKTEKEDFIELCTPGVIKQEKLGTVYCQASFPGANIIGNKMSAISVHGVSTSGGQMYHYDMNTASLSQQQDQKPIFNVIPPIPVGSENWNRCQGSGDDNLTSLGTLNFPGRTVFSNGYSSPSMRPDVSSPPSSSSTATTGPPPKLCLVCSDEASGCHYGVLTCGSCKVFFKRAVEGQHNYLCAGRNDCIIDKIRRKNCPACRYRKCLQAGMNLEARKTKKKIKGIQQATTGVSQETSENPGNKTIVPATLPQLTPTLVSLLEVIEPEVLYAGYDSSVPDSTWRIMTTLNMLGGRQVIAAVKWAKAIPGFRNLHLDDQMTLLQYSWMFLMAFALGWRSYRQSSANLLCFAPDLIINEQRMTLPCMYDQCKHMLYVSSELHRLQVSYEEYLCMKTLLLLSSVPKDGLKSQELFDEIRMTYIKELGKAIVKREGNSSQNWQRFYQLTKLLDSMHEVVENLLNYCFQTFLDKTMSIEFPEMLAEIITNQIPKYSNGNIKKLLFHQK
Sequence of Dual specificity protein kinase CLK4 (Homo sapiens) (Q9HAZ1 whole entry, looked up): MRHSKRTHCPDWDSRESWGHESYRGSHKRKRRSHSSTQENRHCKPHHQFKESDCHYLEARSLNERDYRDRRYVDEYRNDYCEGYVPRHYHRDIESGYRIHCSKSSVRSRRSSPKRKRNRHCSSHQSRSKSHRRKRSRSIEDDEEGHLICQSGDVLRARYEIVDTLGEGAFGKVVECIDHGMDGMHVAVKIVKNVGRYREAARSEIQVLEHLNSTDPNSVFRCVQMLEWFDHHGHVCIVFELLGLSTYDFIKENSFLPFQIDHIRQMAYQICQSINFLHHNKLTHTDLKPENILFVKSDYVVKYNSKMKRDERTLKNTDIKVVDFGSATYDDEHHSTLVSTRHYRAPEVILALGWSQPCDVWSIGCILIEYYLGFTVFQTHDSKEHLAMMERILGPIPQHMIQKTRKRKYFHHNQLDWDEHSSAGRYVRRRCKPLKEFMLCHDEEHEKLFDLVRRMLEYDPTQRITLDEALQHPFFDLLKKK
Sequence of Lysosomal acid glucosylceramidase (Homo sapiens) (P04062 whole entry, looked up): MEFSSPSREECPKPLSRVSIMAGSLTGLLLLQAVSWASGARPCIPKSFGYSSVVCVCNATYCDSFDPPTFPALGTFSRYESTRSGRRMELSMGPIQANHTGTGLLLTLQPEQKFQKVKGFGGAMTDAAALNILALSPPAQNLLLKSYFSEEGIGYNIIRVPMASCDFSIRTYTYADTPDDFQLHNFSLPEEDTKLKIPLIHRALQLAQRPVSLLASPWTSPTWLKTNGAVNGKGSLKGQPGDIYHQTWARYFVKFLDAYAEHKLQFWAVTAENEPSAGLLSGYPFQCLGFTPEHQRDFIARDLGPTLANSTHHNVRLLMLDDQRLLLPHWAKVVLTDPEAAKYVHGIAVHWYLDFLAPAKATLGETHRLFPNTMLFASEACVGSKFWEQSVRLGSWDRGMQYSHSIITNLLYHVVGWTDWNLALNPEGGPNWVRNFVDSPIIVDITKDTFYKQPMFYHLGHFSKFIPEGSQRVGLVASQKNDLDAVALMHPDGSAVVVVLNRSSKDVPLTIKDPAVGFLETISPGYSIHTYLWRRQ
Sequence of Cytochrome P450 3A4 (Homo sapiens) (P08684 whole entry, looked up): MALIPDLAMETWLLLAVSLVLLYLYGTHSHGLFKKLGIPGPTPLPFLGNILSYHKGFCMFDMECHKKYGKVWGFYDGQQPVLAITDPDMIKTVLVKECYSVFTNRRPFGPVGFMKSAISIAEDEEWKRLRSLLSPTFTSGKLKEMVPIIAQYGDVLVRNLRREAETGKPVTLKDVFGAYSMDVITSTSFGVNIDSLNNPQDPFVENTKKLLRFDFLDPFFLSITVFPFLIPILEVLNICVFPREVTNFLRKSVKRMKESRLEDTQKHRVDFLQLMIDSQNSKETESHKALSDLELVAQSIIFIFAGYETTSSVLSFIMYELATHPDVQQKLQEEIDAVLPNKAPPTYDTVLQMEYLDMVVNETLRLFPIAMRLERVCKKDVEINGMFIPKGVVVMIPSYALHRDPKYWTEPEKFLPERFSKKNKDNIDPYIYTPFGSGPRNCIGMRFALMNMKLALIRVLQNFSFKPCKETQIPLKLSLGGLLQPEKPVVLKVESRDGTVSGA
Sequence of 3',5'-cyclic-AMP phosphodiesterase 4B (Homo sapiens) (Q07343 whole entry, looked up): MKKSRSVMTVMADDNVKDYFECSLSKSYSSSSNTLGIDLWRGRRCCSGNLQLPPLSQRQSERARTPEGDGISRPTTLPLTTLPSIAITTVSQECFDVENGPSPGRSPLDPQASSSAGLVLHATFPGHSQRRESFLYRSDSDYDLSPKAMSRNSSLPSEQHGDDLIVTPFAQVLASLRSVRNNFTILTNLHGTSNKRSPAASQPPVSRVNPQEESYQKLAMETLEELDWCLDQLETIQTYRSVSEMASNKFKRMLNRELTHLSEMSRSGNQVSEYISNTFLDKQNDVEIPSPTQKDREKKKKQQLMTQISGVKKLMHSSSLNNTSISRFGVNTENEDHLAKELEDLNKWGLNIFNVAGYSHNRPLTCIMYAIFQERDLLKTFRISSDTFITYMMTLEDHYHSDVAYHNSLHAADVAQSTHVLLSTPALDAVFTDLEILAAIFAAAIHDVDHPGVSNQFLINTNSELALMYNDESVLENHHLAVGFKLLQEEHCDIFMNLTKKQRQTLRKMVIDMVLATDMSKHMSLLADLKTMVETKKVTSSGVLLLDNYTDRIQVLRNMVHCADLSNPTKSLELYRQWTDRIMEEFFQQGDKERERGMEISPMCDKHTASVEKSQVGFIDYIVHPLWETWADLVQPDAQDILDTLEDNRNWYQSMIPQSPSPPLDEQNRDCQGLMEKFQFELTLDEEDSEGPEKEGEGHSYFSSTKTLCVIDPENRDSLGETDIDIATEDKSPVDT
Sequence of Ubiquitin carboxyl-terminal hydrolase 1 (Homo sapiens) (O94782 whole entry, looked up): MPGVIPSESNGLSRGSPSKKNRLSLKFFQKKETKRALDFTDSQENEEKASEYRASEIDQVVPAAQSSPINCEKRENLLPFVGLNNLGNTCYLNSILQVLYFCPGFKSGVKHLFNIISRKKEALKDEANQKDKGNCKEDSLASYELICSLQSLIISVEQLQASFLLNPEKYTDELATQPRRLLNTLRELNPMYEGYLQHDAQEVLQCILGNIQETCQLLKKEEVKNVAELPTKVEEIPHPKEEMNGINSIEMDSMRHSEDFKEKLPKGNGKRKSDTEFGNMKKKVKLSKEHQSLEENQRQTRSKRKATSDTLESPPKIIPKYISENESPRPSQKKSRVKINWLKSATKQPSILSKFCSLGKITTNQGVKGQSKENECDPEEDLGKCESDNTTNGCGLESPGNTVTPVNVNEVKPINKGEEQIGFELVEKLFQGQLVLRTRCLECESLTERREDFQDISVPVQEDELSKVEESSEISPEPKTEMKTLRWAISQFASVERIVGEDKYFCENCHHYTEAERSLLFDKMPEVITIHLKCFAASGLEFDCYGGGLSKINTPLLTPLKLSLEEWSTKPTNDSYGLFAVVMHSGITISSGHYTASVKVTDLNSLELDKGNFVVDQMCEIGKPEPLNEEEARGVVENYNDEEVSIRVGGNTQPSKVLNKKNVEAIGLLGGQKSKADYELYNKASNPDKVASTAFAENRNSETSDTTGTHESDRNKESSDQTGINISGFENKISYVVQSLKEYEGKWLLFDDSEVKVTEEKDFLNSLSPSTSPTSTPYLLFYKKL
Sequence of Cytochrome P450 1A2 (Homo sapiens) (P05177 whole entry, looked up): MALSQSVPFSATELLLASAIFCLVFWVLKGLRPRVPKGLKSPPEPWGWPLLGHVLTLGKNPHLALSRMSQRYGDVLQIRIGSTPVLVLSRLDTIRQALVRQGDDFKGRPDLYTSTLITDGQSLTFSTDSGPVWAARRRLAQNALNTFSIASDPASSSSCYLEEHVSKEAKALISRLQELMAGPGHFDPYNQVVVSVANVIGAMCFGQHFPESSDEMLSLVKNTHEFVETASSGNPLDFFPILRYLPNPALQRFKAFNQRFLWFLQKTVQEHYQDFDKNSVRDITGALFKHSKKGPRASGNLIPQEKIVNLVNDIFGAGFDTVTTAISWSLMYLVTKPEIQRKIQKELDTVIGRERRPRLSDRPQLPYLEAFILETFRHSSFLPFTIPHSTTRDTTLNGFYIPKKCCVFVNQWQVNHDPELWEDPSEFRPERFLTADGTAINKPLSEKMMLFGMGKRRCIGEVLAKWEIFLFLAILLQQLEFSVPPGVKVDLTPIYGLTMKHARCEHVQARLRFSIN

CN1CCN(c2ncc3nc(CCc4ccccc4)c(=O)n(Cc4ccc(F)cc4)c3n2)CC1
active: Potency [9] 5.01 µM | Potency [13] 25.1 µM
inactive: Potency [1] > 11.4 µM | activity change, negative = inhibition [2] 4.85% | Potency [3] | activity change, negative = inhibition [4] -12.2% | activity, negative = inhibition [5] -1.54% | Potency [6] > 9.22 µM | Potency [7] > 46 µM | outcome [8] | Potency [10] | activation [11] -6.17% | Potency [12]

O=C(c1cc(C(F)(F)F)cc(C(F)(F)F)c1)N1CCC2(CC1)CCN(c1ccncc1)CC2
0.493%: max response [14, 23]
-1.35%: max response [14, 22]
inactive: Potency [1] > 11.4 µM | activity change, negative = inhibition [2] 24.2% | activity, negative = inhibition [5] 16.4% | Potency [7] > 46 µM | outcome [8] | Potency [9] | activity change, negative = inhibition [14] 0.636% | Potency [12] | Potency [13]

O=c1cnc2cnc(N3CCNCC3)nc2n1Cc1cccs1
inactive: Potency [1] > 11.4 µM | activity change, negative = inhibition [2] -4.82% | activity, negative = inhibition [5] 0.322% | Potency [6] > 9.22 µM | Potency [7] > 46 µM | outcome [8] | Potency [15] | Potency [10] | Potency [12]
active: Potency [13] 31.6 µM

CN1CCN(c2ncc3nc(-c4ccccc4)c(=O)n(-c4ccccc4)c3n2)CC1
active: Potency [11] 3.16 µM | Potency [13] 25.1 µM
inactive: Potency [1] > 11.4 µM | Potency [6] > 9.22 µM | Potency [7] > 46 µM | outcome [8] | Potency [15] | Potency [12]

COc1ccc(-c2nc3cnc(N4CCN(C)CC4)nc3n(Cc3cccc(OC)c3)c2=O)cc1
8.4%: max response [14, 22]
inactive: Potency [1] > 11.4 µM | Potency [6] > 9.22 µM | Potency [7] > 46 µM | Potency [15] | activity change, negative = inhibition [14] -2.59% | Potency [16] | Potency [17] | Potency [18] | Potency [19] | Potency [13]
2.85%: max response [14, 23]

Cc1cccc(CNc2ncnc3ccc(-c4ccccc4CN(C)C)cc23)c1
-10.3%: max response [14, 22]
-6.74%: max response [14, 23]
active: Potency [12] 0.447 µM
inactive: Potency [1] > 11.4 µM | activity change, negative = inhibition [2] -7.85% | activity, negative = inhibition [5] -2.09% | Potency [6] > 46 µM | Potency [7] > 46 µM | outcome [8] | outcome [20] | outcome [21] | activity change, negative = inhibition [14] 3.56%

COc1ccccc1-c1ccc2ncnc(N3CCN(C)CC3)c2c1
inactive: Potency [1] > 11.4 µM | activity change, negative = inhibition [2] 2.3% | activity change, negative = inhibition [4] 4.65% | activity, negative = inhibition [5] 2.98% | Potency [6] > 46 µM | Potency [7] > 46 µM | outcome [8] | Potency [15] | Potency [10] | outcome [20] | outcome [21] | Potency [19]
active: Potency [3] 3.16 µM | Potency [9] 3.16 µM | Potency [12] 44.7 µM
